Among the data in PubChem BioAssay (EPA / NIEHS) are outcome and AC50 values, retold here.

Holding throughout (settings): mRNA level, 48 h; actives raise or lower the signal
Read-out in assay [1]: MYC, MYC (gene 4609)
The assay can be described thus: LTEA_HepaRG_MYC: Life Technologies and Expression Analysis (LTEA) Assay for MYC using HepaRG (AID 2283518). Summed up: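 Expression changes were scored by TaqMan qRT-PCR with ACTB, GAPDH and POLR2A normalization. Cultures in serum-free induction medium received duplicate 8-point concentration series, highest 100 uM, for 48 h; DMSO (0.5%) served as baseline.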

Read-out in assay [2]: Paternally Expressed 10 (PEG10), PEG10 (gene 23089)
The assay can be described thus: LTEA_HepaRG_PEG10: Life Technologies and Expression Analysis (LTEA) Assay for Paternally Expressed 10 (PEG10) using HepaRG (AID 2283520).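 As to AC50: PEG10 transcript by qRT-PCR normalised to ACTB GAPDH and POLR2A.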 Summed up:
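Chemicals tested on HepaRG cells for 48 h, highest concentration 100 uM. PEG10 expression assessed by qRT-PCR relative to DMSO control.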

Read-out in assay [3]: Nuclear factor NF-kappa-B p105 subunit (Homo sapiens) (UniProt P19838)
The assay can be described thus: LTEA_HepaRG_NFKB1: Life Technologies and Expression Analysis (LTEA) Assay for Nuclear Factor Kappa B Subunit 1 (NFKB1) using HepaRG (AID 2283521).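 Also: TaqMan qRT-PCR transcript normalised to ACTB GAPDH and POLR2A housekeeping genes.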 Summed up: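 Differentiated human HepaRG cells were exposed for 48 h in serum-free induction medium to eight concentrations (top 100 uM, half-log steps, 0.5% DMSO), in duplicate. NFKB1 mRNA was measured by TaqMan qRT-PCR, normalized to ACTB/GAPDH/POLR2A, and fitted bidirectionally against DMSO.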

Read-out in assay [4]: Protein phosphatase 2A (PPP2R4), PTPA (gene 5524)
The assay can be described thus: LTEA_HepaRG_PPP2R4: Life Technologies and Expression Analysis (LTEA) Assay for Protein phosphatase 2A (PPP2R4) using HepaRG (AID 2283522). Summed up: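 Gene-expression endpoint in HepaRG hepatic cells: 48 h treatment across eight half-log concentrations up to 100 uM in 0.5% DMSO. PPP2R4 mRNA by qRT-PCR, normalized to three endogenous control genes.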

Read-out in assay [5]: Phosphatase and tensin (PTEN), PTEN (gene 5728)
The assay can be described thus: LTEA_HepaRG_PTEN: Life Technologies and Expression Analysis (LTEA) Assay for Phosphatase and tensin (PTEN) using HepaRG (AID 2283523). In short, it runs like this: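 HepaRG cells, 48 h after plating, exposed in duplicate for 48 h in serum-free induction medium to 8 half-log concentrations up to 100 uM (0.5% DMSO). PTEN mRNA by qRT-PCR, normalized to ACTB, GAPDH, POLR2A; bidirectional fit versus DMSO.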

Read-out in assay [6]: solute carrier (SLC22A1), SLC22A1 (gene 6580)
The assay can be described thus: LTEA_HepaRG_SLC22A1: Life Technologies and Expression Analysis (LTEA) Assay for solute carrier (SLC22A1) using HepaRG (AID 2283524). In short, it runs like this: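 Differentiated human HepaRG cells in serum-free induction medium, exposed 48 h in duplicate to 8-point half-log series from 100 µM top in 0.5% DMSO. SLC22A1 mRNA by TaqMan qRT-PCR normalized to ACTB, GAPDH, POLR2A; bidirectional fit versus DMSO.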

Read-out in assay [7]: Pyruvate Dehydrogenase Kinase 4 (PDK4), PDK4 (gene 5166)
The assay can be described thus: LTEA_HepaRG_PDK4: Life Technologies and Expression Analysis (LTEA) Assay for Pyruvate Dehydrogenase Kinase 4 (PDK4) using HepaRG (AID 2283525). Summed up:
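HepaRG cells plated 48 h, then switched to serum-free induction medium and exposed in duplicate for 48 h to 8 half-log concentrations from 100 uM in 0.5% DMSO. PDK4 mRNA measured by qRT-PCR, normalized to ACTB, GAPDH and POLR2A; bidirectional fit versus DMSO.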

Read-out in assay [8]: NAD(P)H dehydrogenase [quinone] 1 (NQO1), NQO1 (gene 1728)
The assay can be described thus: LTEA_HepaRG_NQO1: Life Technologies and Expression Analysis (LTEA) Assay for NAD(P)H dehydrogenase [quinone] 1 (NQO1) using HepaRG (AID 2283526). Summed up: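 Human HepaRG hepatic cells received chemicals for 48 h in serum-free induction medium with 0.5% DMSO, up to 100 uM. Expression was assessed by TaqMan qRT-PCR against housekeeping controls and fitted bidirectionally against DMSO.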

Read-out in assay [9]: Nuclear factor erythroid 2-related factor 2 (Homo sapiens) (UniProt Q16236)
The assay can be described thus: LTEA_HepaRG_NFE2L2: Life Technologies and Expression Analysis (LTEA) Assay for Nuclear factor erythroid 2-related factor 2 (NFE2L2) Transcription Factor using HepaRG (AID 2283527).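 As to outcome: TaqMan qRT-PCR transcript level normalised to ACTB GAPDH and POLR2A housekeeping genes.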 In short, it runs like this: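 Differentiated human HepaRG cells, serum-free induction medium, exposed 48 h in duplicate to eight half-log concentrations up to 100 uM in 0.5% DMSO. NFE2L2 mRNA by Fluidigm TaqMan qRT-PCR, normalised to ACTB, GAPDH, POLR2A; bidirectional change versus DMSO.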

Read-out in assay [10]: succinate dehydrogenase complex iron sulfur subunit B (SDHB), SDHB (gene 6390)
In words: LTEA_HepaRG_SDHB: Life Technologies and Expression Analysis (LTEA) Assay for succinate dehydrogenase complex iron sulfur subunit B (SDHB) using HepaRG (AID 2283528). In short, it runs like this:
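HepaRG, 48 h exposure, 8-pt half-log series from 100 uM in 0.5% DMSO, duplicates. Readout: SDHB mRNA by Fluidigm qRT-PCR vs housekeeping genes; bidirectional fit relative to DMSO.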

Read-out in assay [11]: Signal transducer and activator of transcription 3 (Homo sapiens) (UniProt P40763)
In words: LTEA_HepaRG_STAT3: Life Technologies and Expression Analysis (LTEA) Assay for Signal transducer and activator of transcription (STAT3) using HepaRG (AID 2283529). Summed up: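 Differentiated HepaRG cells, serum-free induction medium, dosed 48 h in duplicate, 8 half-log concentrations from 100 uM in 0.5% DMSO. STAT3 mRNA by qRT-PCR, normalised to ACTB, GAPDH, POLR2A; bidirectional fit versus DMSO.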

Read-out in assay [12]: solute carrier (SLCO1B1), SLCO1B1 (gene 10599)
The assay can be described thus: LTEA_HepaRG_SLCO1B1: Life Technologies and Expression Analysis (LTEA) Assay for solute carrier (SLCO1B1) using HepaRG (AID 2283530). In short, it runs like this:
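Human HepaRG cultures treated for 48 h with an eight-concentration half-log series topping at 100 uM; SLCO1B1 measured by qRT-PCR and fitted bidirectionally relative to DMSO.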

Read-out in assay [13]: Transforming Growth Factor (TGFA), TGFA (gene 7039)
The assay can be described thus: LTEA_HepaRG_TGFA: Life Technologies and Expression Analysis (LTEA) Assay for Transforming Growth Factor (TGFA) using HepaRG (AID 2283532). Summed up:
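Differentiated HepaRG cells exposed 48 hours in serum-free induction medium, 0.5% DMSO vehicle, 8-point half-log series from 100 uM, in duplicate. TGFA mRNA by TaqMan qRT-PCR, normalised to ACTB, GAPDH, POLR2A; bidirectional fit versus DMSO.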

Read-out in assay [14]: Transforming Growth Factor (TGFB1), TGFB1 (gene 7040)
The assay can be described thus: LTEA_HepaRG_TGFB1: Life Technologies and Expression Analysis (LTEA) Assay for Transforming Growth Factor (TGFB1) Transporter using HepaRG (AID 2283533). In short, it runs like this:
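Eight-point concentration-response (max 100 uM, half-log) in HepaRG under serum-free induction conditions, 48 h. TGFB1 mRNA by qRT-PCR, housekeeping-normalized.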

Read-out in assay [15]: Tumor necrosis factor receptor 1 (TNFRSF1A), TNFRSF1A (gene 7132)
In words: LTEA_HepaRG_TNFRSF1A: Life Technologies and Expression Analysis (LTEA) Assay for Tumor necrosis factor receptor 1 (TNFRSF1A) using HepaRG (AID 2283535). Summed up: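 Assay uses 48 h chemical treatment of differentiated HepaRG monolayers, tested in duplicate at eight concentrations from 100 uM downward in 0.5% DMSO. mRNA is normalized to ACTB, GAPDH and POLR2A, with induction or suppression fitted relative to vehicle.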

Read-out in assay [16]: Thyroid Hormone Responsive (THRSP), THRSP (gene 7069)
The assay can be described thus: LTEA_HepaRG_THRSP: Life Technologies and Expression Analysis (LTEA) Assay for Thyroid Hormone Responsive (THRSP) using HepaRG (AID 2283536). Summed up:
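Differentiated HepaRG cells treated 48 h in serum-free induction medium with 8 half-log concentrations up to 100 uM (0.5% DMSO), duplicates. THRSP mRNA by TaqMan qRT-PCR normalised to ACTB, GAPDH, POLR2A; bidirectional fit versus DMSO.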

Read-out in assay [17]: Cellular tumor antigen p53 (Homo sapiens) (UniProt P04637)
The assay can be described thus: LTEA_HepaRG_TP53: Life Technologies and Expression Analysis (LTEA) Assay for Tumor Protein P53 (TP53) using HepaRG (AID 2283537). Summed up: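 HepaRG, 48 h exposure, top 100 uM, half-log 8-point, 0.5% DMSO vehicle, duplicates. Read: TP53 mRNA by TaqMan qRT-PCR, normalised to ACTB/GAPDH/POLR2A; bidirectional fit vs DMSO.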

Read-out in assay [18]: TIMP1, TIMP1 (gene 7076)
The assay can be described thus: LTEA_HepaRG_TIMP1: Life Technologies and Expression Analysis (LTEA) Assay for TIMP1 using HepaRG (AID 2283534).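 Also: TaqMan qRT-PCR signal normalized to ACTB GAPDH and POLR2A housekeeping genes.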 In short, it runs like this:
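TIMP1 induction or repression in HepaRG cells after 48 h chemical exposure (eight concentrations, highest 100 uM), assessed by normalized qRT-PCR with bidirectional fitting to DMSO controls.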

Read-out in assay [19]: matrix metalloproteinase-3 (MMP3), MMP3 (gene 4314)
The assay can be described thus: LTEA_HepaRG_MMP3: Life Technologies and Expression Analysis (LTEA) Assay for matrix metalloproteinase-3 (MMP3) using HepaRG (AID 2283519). In short, it runs like this: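 HepaRG cells (~100,000/well) in serum-free induction medium were dosed in duplicate for 48 h with an 8-point half-log series from 100 uM, 0.5% DMSO. MMP3 mRNA was quantified by Fluidigm TaqMan qRT-PCR, normalized to three housekeeping genes.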

The source made the active and inactive calls. The calls were made as follows: active = hit-call score of the fitted dose curve at least 0.9, where 1 is the maximum; inactive = score below 0.9.

Signal transducer and activator of transcription 3 (Homo sapiens), sequence (P40763 whole entry, looked up): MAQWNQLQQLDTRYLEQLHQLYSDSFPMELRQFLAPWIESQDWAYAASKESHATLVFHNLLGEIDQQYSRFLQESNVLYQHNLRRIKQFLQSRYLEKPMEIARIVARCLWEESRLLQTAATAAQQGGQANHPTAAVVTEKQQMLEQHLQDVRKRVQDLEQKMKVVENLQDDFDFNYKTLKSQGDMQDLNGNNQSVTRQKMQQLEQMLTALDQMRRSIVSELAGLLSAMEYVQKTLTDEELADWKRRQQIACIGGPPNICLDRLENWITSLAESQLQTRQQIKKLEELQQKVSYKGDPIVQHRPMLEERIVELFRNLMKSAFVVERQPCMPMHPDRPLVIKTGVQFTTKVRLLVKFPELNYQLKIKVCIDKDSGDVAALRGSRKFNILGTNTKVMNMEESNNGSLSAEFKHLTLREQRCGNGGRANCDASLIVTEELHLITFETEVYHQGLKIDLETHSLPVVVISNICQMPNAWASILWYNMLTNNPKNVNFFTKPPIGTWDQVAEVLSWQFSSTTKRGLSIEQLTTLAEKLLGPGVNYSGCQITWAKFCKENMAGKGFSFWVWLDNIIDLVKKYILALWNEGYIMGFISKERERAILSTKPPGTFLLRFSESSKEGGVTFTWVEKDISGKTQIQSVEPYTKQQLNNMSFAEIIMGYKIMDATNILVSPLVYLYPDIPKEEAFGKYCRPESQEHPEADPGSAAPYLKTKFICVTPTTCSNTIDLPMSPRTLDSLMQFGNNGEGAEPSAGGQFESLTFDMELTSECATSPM
Nuclear factor NF-kappa-B p105 subunit (Homo sapiens), sequence (P19838 whole entry, looked up): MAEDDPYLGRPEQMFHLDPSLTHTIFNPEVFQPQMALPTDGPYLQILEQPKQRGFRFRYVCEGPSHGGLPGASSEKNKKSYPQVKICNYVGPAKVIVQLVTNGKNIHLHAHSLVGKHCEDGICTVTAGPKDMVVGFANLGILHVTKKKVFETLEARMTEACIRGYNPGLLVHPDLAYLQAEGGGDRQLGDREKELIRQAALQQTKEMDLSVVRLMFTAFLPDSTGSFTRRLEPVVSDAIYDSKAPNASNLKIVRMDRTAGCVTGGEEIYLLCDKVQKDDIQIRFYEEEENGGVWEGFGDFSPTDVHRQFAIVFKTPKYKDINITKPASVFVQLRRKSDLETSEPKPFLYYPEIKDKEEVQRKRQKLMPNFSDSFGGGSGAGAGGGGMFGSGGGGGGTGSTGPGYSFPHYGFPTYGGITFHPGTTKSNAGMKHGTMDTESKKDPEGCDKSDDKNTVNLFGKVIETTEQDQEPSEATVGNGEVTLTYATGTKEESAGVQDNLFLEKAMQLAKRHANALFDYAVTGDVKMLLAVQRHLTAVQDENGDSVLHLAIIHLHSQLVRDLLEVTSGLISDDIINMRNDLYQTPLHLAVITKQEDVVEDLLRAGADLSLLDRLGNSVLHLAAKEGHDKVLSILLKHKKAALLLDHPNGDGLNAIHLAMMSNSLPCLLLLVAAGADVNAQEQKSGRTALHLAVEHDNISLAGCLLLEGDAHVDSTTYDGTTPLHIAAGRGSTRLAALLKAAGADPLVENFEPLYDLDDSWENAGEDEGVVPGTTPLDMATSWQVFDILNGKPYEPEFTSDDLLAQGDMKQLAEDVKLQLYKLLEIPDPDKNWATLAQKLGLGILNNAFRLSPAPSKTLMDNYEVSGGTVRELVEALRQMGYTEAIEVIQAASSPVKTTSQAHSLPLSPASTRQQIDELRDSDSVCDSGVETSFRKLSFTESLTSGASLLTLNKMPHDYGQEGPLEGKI
Nuclear factor erythroid 2-related factor 2 (Homo sapiens), sequence (Q16236 whole entry, looked up): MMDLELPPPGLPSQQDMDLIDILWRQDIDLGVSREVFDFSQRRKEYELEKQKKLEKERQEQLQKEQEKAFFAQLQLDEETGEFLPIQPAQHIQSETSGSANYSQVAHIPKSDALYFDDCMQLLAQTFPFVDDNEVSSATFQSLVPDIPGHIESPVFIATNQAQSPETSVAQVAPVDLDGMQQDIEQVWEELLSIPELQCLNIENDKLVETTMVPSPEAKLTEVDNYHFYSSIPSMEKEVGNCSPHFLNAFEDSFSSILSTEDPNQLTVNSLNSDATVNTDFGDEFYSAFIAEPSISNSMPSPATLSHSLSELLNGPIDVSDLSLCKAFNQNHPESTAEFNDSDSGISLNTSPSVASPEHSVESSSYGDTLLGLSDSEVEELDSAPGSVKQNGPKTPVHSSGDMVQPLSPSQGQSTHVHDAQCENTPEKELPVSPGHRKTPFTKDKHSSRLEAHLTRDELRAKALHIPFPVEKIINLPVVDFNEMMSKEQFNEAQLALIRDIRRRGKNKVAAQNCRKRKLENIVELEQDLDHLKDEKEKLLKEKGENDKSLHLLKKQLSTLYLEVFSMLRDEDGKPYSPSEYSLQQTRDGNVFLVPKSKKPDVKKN
Cellular tumor antigen p53 (Homo sapiens), sequence (P04637 whole entry, looked up): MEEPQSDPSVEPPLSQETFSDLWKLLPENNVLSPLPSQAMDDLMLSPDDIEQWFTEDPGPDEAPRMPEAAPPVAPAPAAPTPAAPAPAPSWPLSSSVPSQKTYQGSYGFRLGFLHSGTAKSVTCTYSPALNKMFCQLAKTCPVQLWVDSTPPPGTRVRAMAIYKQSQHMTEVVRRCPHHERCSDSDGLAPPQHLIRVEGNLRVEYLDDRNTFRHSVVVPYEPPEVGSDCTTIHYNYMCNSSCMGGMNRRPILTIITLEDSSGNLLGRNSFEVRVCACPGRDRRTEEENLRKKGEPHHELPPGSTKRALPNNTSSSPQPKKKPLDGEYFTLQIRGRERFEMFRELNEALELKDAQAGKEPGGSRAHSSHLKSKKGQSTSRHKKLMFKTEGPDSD

As to `COc1nc(NC(C)C)nc(NC(C)C)n1`, the compound was called inactive in assay [1], in assay [2], in assay [3], in assay [4], in assay [5] and in [6]. Besides, the compound was called inactive in assay [7], in assay [8], in assay [9], in assay [10], in assay [11] and in [12]. Moreover, the compound was classed as inactive in [13], in [14], in assay [15], in [16] and in [17].

Take `COc1ccc(C(c2ccc(OC)cc2)C(Cl)(Cl)Cl)cc1`: the AC50 is 49.8 µM (active) in assay [1]; 84.8 µM (active) in [6]; 12.7 µM (active) in [9]; 33.2 µM (active) in [10]; 81.7 µM (active) in assay [16]; 66.7 µM (active) in assay [17]. Further, the call in assay [2], in assay [3], in [4], in assay [5], in [7] and in assay [8] was inactive. The outcome in [11], in assay [12], in assay [13], in assay [18] and in assay [15] was inactive.

As for `CCOc1cc(Oc2ccc(C(F)(F)F)cc2Cl)ccc1[N+](=O)[O-]`, the AC50 in assay [1] was 28.4 µM (active); in assay [2] it was 24.9 µM (active); in [6], 38.6 µM (active); in assay [9], 21.9 µM (active); in assay [12] it was 20.6 µM (active); in [13] it was 15.3 µM (active). The AC50 in [16] is 21.7 µM (active); in [17], 14 µM (active). Also, the call in assay [19], in [3], in assay [4], in assay [5], in assay [7] and in assay [8] was inactive. Further, the outcome in [10], in assay [11], in assay [18] and in assay [15] was inactive.

`CCCCOC(=O)c1ccccc1C(=O)OCCCC`: the call in assay [1], in assay [2], in assay [3], in [4], in assay [5] and in [6] was inactive. The call in assay [7], in assay [8], in assay [9], in assay [10], in [11] and in assay [12] was inactive. In addition, the call in [13], in assay [14], in assay [15], in assay [16] and in assay [17] was inactive.

With `CC(C)Oc1cc(-n2nc(C(C)(C)C)oc2=O)c(Cl)cc1Cl`, the half-maximal activity concentration (AC50) in assay [1] is 89.1 µM (active); in assay [2] it was 5.57 µM (active); in [6], 42.8 µM (active); in assay [7], 11.6 µM (active); in [16], 11.8 µM (active); in [17] it was 86.3 µM (active). In addition, the compound was called inactive in assay [19], in assay [3], in assay [4], in assay [5], in assay [8] and in assay [9]. Also, the result in assay [10], in assay [11], in assay [12], in [13] and in assay [15] was inactive.
